Bioassay records deposited in PubChem BioAssay by several laboratories.
FXN GAA850 act: increases GAA850 frataxin promoter reporter activity | HEK293 lucGAA850 FXN promoter luciferase reporter, 24 h; percent of 10 µM SAHA response | activation, % at 6 µM | 0.56% of 360,000 active | AID 540364;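 active = activation above the average of all compounds screened plus 3 SD, cutoff fixed separately per campaign, cut at about 7.5% in these data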
AHR act: human AHR activation; P35869; AHR-responsive luciferase reporter cells, luminescence; activation, % at 5 µM; 2.5% of 320,000 active; AID 2796; in the data active = activation above about 47%
HSF1 inhib: HSF1 inhibition | activity change, negative = inhibition, % at 7.5 µM (by protocol) | AID 2098 | 0.77% of 300,000 active | NIH3T3-HGL HSE-luciferase, MG132-induced, luminescence 8 h; stronger effect = lower value;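 active = more than half of replicate wells show activity change below -50%, luminescence cut by over half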;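 note: luciferase reports HSF-1 transcriptional activity via heat shock element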
DAX1 inh: NR0B1 (DAX1) inhibition; P51843; HEK293 Gal4-DAX1 luciferase reporter, luminescence; inhibition, % at 6.75 µM; 0.99% of 340,000 active;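 active = inhibition above the mean over all tested compounds plus 3 SD, cut at about 4.2% in these data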;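 note: inhibition shows as a rise in luminescence from relieved DAX1 repression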
Target sequence (P51843 207-470 limits assumed): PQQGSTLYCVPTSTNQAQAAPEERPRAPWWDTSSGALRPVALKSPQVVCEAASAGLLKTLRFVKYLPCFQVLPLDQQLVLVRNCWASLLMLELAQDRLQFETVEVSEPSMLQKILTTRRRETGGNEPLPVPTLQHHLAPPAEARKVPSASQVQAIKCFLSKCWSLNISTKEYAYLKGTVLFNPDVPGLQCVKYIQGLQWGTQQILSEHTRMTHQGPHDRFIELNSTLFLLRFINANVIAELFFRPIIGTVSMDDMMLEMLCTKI
HSF1 activator: increases HSF-1 driven luciferase reporter signal; activation, % at 9 µM; 1.7% of 300,000 active; NIH3T3-HGL HSF-1 luciferase reporter, MG132, 8 h; 100% = twice DMSO control signal;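 active = mean replicate activation of at least 50% with a set share of replicates each reaching 50%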
Large screens that a line does not name were inactive. Sampled rows, rich in hits. Any-hit rate of the full collection: about 5.4%.

Cc1ccc(S(=O)(=O)N2CC3(O)CN(C(=O)OC(C)C)N(C(=O)OC(C)C)CC3(OC(=O)NCC3CCCCC3)C2)cc1 (centres undefined)	none (no result: AHR act, HSF1 inhib, HSF1 activator)
CCOc1ccc(C(=O)CCC(=O)N2CCN(c3ccc(O)cc3)CC2)cc1	none (no result: HSF1 inhib, HSF1 activator)
CN(C(=O)COC(=O)c1ccc(Cl)cc1N)C1CCCCC1	HSF1 activator 59
CCOc1ccc(N=Cc2ccc3ccccc3c2)cc1	none
CCOc1ncccc1C(=O)Nc1nnc(C)s1	none
Clc1cc(Cl)c(OCc2nc(-c3ccccn3)no2)cc1Cl	HSF1 activator 110
CC(C)N(Cc1nc(-c2ccccc2)no1)C(=O)CN(C)S(=O)(=O)c1ccc(Br)cc1	none
COc1ccc(/C=N/Nc2nnc(-c3ncc[nH]3)c3ccccc23)cc1	AHR act 61.5
CC(C)N1CCc2c(sc(NC(=S)NC(=O)c3ccccc3)c2C#N)C1	none
COc1ccc(-c2csc(/C(C#N)=C(\O)CSc3nccn3C)n2)cc1OC	HSF1 inhib -88
CCn1c(SCC(=O)Nc2cccc(NC(C)=O)c2)nc2c([nH]c3ccccc32)c1=O	AHR act 57
O=C(Nc1ccc(-c2cc3ccccc3oc2=O)c(Cl)c1)c1cccnc1	none
COCCN1C[C@@H](CO)O[C@@H](n2cnc3c(NCc4ccc(F)cc4)ncnc32)C1	none (no result: AHR act, HSF1 inhib, DAX1 inh, HSF1 activator)
COc1cccc(NC(=O)CSc2nc(N)cc(N)n2)c1	HSF1 activator 65.7
O=C(CC1SCCNC1=O)NCc1ccccc1 (centres undefined)	none (no result: AHR act, HSF1 inhib, HSF1 activator)
O=C(CSC1=NS(=O)(=O)c2ccccc2N1)NCc1ccc(F)cc1	none
COc1ccccc1OCC(=O)N/N=C/c1cccc2cccnc12	none
CCn1cc([N+](=O)[O-])c(C(=O)Nc2nc(-c3ccc(C)c(C)c3)c(C)s2)n1	HSF1 activator 61
Cc1ccc(-n2c(SCC(N)=O)nc3c(c2=O)C2(CCCC2)Cc2ccccc2-3)cc1	none
Cc1ccccc1/C=N/NC(=O)c1sccc1C	HSF1 activator 55
CCNC(=S)N(CCCN(CC)CC)Cc1cc2cc3c(cc2[nH]c1=O)OCO3	none
COc1ccc(C(=O)Nc2nc3ccccc3[nH]2)cc1OC	none
CSc1n[nH]c2nc3c(c(=O)n12)C1(CCCC1)Cc1ccccc1-3	AHR act 79
COc1cc2c(cc1OC)-c1cc(Nc3ccc4c(c3)OCCO4)nc(=O)n1CC2	HSF1 inhib -72
CC[C@@H](NCCCn1cnc2c(SC)ncnc21)c1ccccc1	none (no result: AHR act, HSF1 inhib, HSF1 activator)
CCOCc1nnc(NC(=O)COc2ccc3c(c2)OCO3)s1	none
CCC(C)c1ccccc1NC(=O)c1cc(C)no1 (centres undefined)	HSF1 activator 59
Fc1ccc(NCc2nnc(SCc3ccccc3)o2)cc1	none
NC(=O)COC(=O)c1ccc2c(c1)S(=O)(=O)c1ccccc1C2=O	none
COc1ccc(NC(=O)C23CC4CC(CC(Cl)(C4)C2)C3)cc1S(=O)(=O)N1CCOCC1	none (no result: HSF1 inhib, HSF1 activator)
COCc1cc(=O)[nH]c(SCCS(=O)(=O)c2ccc(Cl)cc2Cl)n1	HSF1 activator 78
Nc1nnnn1-c1cccc([N+](=O)[O-])c1	none (no result: AHR act, HSF1 inhib, HSF1 activator)
CCOC(=O)Cc1c(C)nc2cc(-c3ccc(Cl)cc3)[nH]n2c1=O	AHR act 58
O=C(Nc1nc2ccsc2c(=O)s1)c1ccc(F)cc1Cl	DAX1 inh 7.8
Cc1ccc(N2CC(C(=O)Nc3ncc([N+](=O)[O-])s3)CC2=O)cc1 (centres undefined)	none
C/C(=N\NC(=O)c1cc(C2CC2)nc2ccccc12)c1ccc(C)s1	AHR act 51
O/N=C/c1ccn(-c2ccc(Br)cc2)c1	DAX1 inh 4.5
Oc1[nH]c2ccccc2c1C=Nc1ccccc1	DAX1 inh 13
CC/C(C)=N/NC(=O)c1[nH]c2ccc(C)cc2c1-c1ccccc1	none
Cc1cccc(NC(=O)CSc2c3c(nc4ccccc24)CCC3)n1	none
Cc1ccc(C=Cc2ccccn2)cc1	DAX1 inh 4.5 (no result: AHR act, HSF1 inhib, HSF1 activator)
CCSc1nnc(NC(=O)/C=C/c2ccco2)s1	AHR act 60
CCOC(=O)CC(=O)CSc1nc(-c2cccnc2)ccc1C#N	none
Cc1noc(C)c1C(=O)Nc1sc(C)c(-c2ccccc2)c1C#N	none
O=C1NCCN(CC2CCN(CCc3ccc(Cl)c(Cl)c3)CC2)C1=O	none (no result: AHR act, HSF1 inhib, HSF1 activator)
COc1ccc(CSc2nc(O)cc(=O)n2CC(C)C)cc1F	none
Cn1ncc([N+](=O)[O-])c1C(=O)Nc1ccccc1Cl	HSF1 inhib -73
Clc1ccc(SCc2nc3ccccc3[nH]2)cc1	HSF1 activator 56
O=C(NCC(c1ccco1)N1CCCCC1)c1ccc(COc2ccc(Cl)cc2)cc1 (centres undefined)	none (no result: AHR act, HSF1 inhib, HSF1 activator)
CC(=O)Nc1cccc(-c2ccnc3c2CC(C(=O)NCCc2ccccc2)O3)c1 (centres undefined)	none (no result: AHR act, HSF1 inhib, DAX1 inh, HSF1 activator)
CCOc1ccccc1NC(=O)C(OC(=O)C1CC1)c1ccccc1 (centres undefined)	none
C=CCn1c(SCc2csc(-c3ccc(Cl)cc3)n2)nnc1-c1ccccc1OC	HSF1 activator 58
Cc1cccc(/C=N\NC(=O)c2csnn2)c1	AHR act 70, HSF1 activator inconclusive
COc1cc(/C=N/NS(=O)(=O)c2ccc(C)cc2)ccc1OCc1cccc(C(=O)O)c1	HSF1 inhib -64
COc1ccc(-c2cc(C(=O)N(C)Cc3ccc(F)cc3)c3ccccc3n2)cc1OC	AHR act 64
CN(C)Cc1ncccc1Oc1nc2cc(-c3cccc(Cl)c3)sc2c(=O)n1C	none (no result: AHR act, HSF1 inhib, DAX1 inh, HSF1 activator)
O=C(Nc1nnc(SCc2ccccn2)s1)C1CC(=O)N(c2ccccc2)C1 (centres undefined)	DAX1 inh 6.5
C=C(C)CCC(C)N1CCC(n2nccc2NC(=O)CCOc2ccccc2)CC1 (centres undefined)	none
CN(Cc1cccnc1)Cc1cn(Cc2ccccc2)nc1-c1ccc2c(c1)OCO2	none
CCOC(=O)N1CCN(C(=O)C2CCN(C(=O)c3ccc(C(C)(C)C)cc3)CC2)CC1	DAX1 inh 4.4
COC(=O)c1sc(N)c(C(=O)OC)c1Cn1ncc(Cl)c(Cl)c1=O	HSF1 activator 61
Cc1c(C(=O)N2CCc3ccccc3C2)sc2nc(-c3ccccc3)cn12	none
Cc1ccc(C2=NN=C(NC(=O)CSc3nc(C)cc(C)n3)SC2)cc1	none (no result: FXN GAA850 act, DAX1 inh)
CCOC(=O)CSc1nc2cccnc2n1C	none
CN(Cc1cccc(F)c1)C(=O)CNS(=O)(=O)c1ccc2ccccc2c1	HSF1 activator 63.1
CSc1ccccc1NC(=S)Nc1ccc(S(N)(=O)=O)cc1	HSF1 activator 54.3
O=C(c1ccc2ccccc2c1)c1c[nH]cc1-c1ccccc1	none
CCCCc1c(C)nn(-c2nnc3c4ccccc4n(CC)c3n2)c1C	AHR act 52
CCn1nc(NC(=O)CC(C)C)c2cc3ccc(C)cc3nc21	none
